Screens as filed in PubChem.
CHT allo act: allosteric activators of human choline transporter CHT; CHT-expressing cells, membrane potential dye, choline EC20; hits give high values; LV-AA mutant CHT in HEK293 cells; Q9GZV3; B-score at 10 µM; 310,000 tested, 0.49% active;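 active means initial fluorescence not abnormally high and integrated response B-score, plate-corrected, over 3 SD above library mean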
GPR7 antagonist: antagonists of human GPR7 (neuropeptides B/W receptor 1); inhibition, % at 4.4 µM; 290,000 tested, 1.1% active; GPR7-expressing cells, fluorescence antagonist assay; AID 1861; in the data active means inhibition above about 16%, passing the limit was not always enough;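 further: cells stimulated with the agonist NPW; 0% = agonist with vehicle and 100% = vehicle without agonist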
Target sequence (P48145 whole entry, looked up): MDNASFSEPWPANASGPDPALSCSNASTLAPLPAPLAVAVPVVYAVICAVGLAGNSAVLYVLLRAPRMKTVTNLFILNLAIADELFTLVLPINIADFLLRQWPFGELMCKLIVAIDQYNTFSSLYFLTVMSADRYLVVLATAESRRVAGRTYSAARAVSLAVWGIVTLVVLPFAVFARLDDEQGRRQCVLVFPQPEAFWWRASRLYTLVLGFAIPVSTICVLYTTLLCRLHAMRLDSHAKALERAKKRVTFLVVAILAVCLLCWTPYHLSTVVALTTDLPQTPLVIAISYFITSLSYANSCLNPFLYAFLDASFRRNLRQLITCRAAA
TMEM16A inh: mouse TMEM16A channel inhibition, primary screen. AID 588511. 310,000 tested, 1.2% active. HEK293 TMEM16A/YFP iodide influx fluorescence, ionomycin. Q8BHY3. normalized B-score (activity score, 25-100; higher = stronger inhibition) at 10 µM;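 active means ratio plate-corrected score three or more library SD toward inhibition, starting fluorescence score within five deviations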;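 further: score derived from kinetic fluorescence span divided by baseline fluorescence per well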
Kir21 inh: Kir2.1 (mouse) channel inhibition | P35561 | HEK293-Kir2.1, FluxOR thallium flux fluorescence; hits give low values | B-score at 10 µM | 310,000 tested, 0.85% active;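 active means fluorescence ratio B-score at or below minus 3 SD of library scores, with starting-brightness B-score within 2 SD, cut at about -4.2 in these data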;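 further: channel flux triggered by added potassium and thallium sulfate stimulus; B-score of peak minus minimum fluorescence over baseline after thallium stimulus; more negative B-score means stronger Kir2.1 block with less thallium influx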
ANO1 activ: activates or potentiates the mouse TMEM16A chloride channel; AID 623877; HEK293 TMEM16A/YFP-H148Q/I152L, iodide quench fluorescence; hits give low values; 340,000 tested, 0.3% active; B-score at 10 µM;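 active means fluorescence-ratio B-score plate-corrected deviation score at least 3 library SD below zero, with starting fluorescence score within 5 deviations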;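 further: channel opened by trigger with iodide after compound preincubation; score built on the fluorescence ratio of max minus min over baseline; more negative score means more quench and so TMEM16A activation or potentiation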
CHT block: inhibits the human high affinity choline transporter | Q9GZV3 | CHT-expressing cells, membrane potential dye, choline response; hits give low values | B-score at 10 µM | 310,000 tested, 0.86% active | AID 488975;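 active means B-score over 3 SD under the library average, and starting fluorescence ratio not unusually high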;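 further: choline stimulus applied at its EC90 after an EC20 pre-addition; B-score computed on integrated fluorescence ratio after choline addition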
* = called active by the depositor; i = inactive; . = no result given. Rows were chosen to be rich in hits. Some 3.7% of all compounds tested hit in one or more screens of this group.

SMILES	CHT allo act	GPR7 antagonist	TMEM16A inh	Kir21 inh	ANO1 activ	CHT block
COc1ccccc1-c1ocnc1C(=O)N1CCN(S(=O)(=O)c2ccc(NC(C)=O)cc2)CC1	i	-8	i	0.29	i	i
CCc1ccc([C@@H]2CC=C(C(=O)O)[C@H](c3cccc(Cl)c3)N2S(=O)(=O)c2ccc(C)cc2)cc1	i	.	100*	.	i	i
CN(CCOc1ccccc1)CC(=O)Nc1cc([N+](=O)[O-])ccc1Cl	i	-4	i	-4.7*	i	i
Cc1c(OC(C)C(=O)NCc2ccncc2)ccc2c3c(c(=O)oc12)CCCC3 (stereo not drawn)	i	-5	i	-2.2	i	-5*
Cc1cccc(C(=O)N[C@H](C(=O)Nc2nnc(C3CC3)s2)C(C)C)c1	i	-6	i	-0.67	i	i
COc1cc([N+](=O)[O-])ccc1NC(=O)NCC1CCN(Cc2ccc(Cl)cc2)CC1	i	33	i	-5.6*	i	i
CC(=O)c1cccc(NC(=O)COC(=O)CC2CC3CCC2C3)c1 (stereo not drawn)	.	.	.	.	i	.
CC(NC(=O)C1CCN(S(=O)(=O)c2cccs2)CC1)c1cccc(Cl)c1 (stereo not drawn)	.	.	.	.	i	.
Cc1nnc(SC(C)C)n(N)c1=O	i	-1	i	1.6	i	i
CCc1cc2c(CN(C)Cc3ccccc3F)cc(=O)oc2cc1O	i	-43	i	-5.9*	i	i
O=C(CCN1C(=O)/C(=C\C=C\c2ccccc2)SC1=S)Nc1ccccc1C(=O)O	i	-14	25*	0.16	i	i
Cc1c(C(=O)N/N=C/c2cccs2)nc2ccccn12	i	0	i	-1.6	i	i
C=CCc1cccc2cc(C(=O)Nc3cccc(C(=O)O)c3)c(=O)oc12	i	-8	i	0.99	.	-6.5*
CC(C)N(Cc1ccccc1)S(=O)(=O)c1cccs1	i	-19	i	-4.8*	i	i
CCc1ncc(CN2CCCCC2C(=O)Nc2ccc(Oc3ccccc3)nc2)cn1 (stereo not drawn)	i	-15	i	1.1	i	i
COc1ccc(OC)c(CCNC(=O)Cn2sc3nc(C)cc(C)c3c2=O)c1	i	16*	25*	-1.2	.	i
CC1CCN(C(=O)C2CCN(CC(C)c3ccccc3)CC2)CC1 (stereo not drawn)	i	0	25*	-0.44	i	i
Cc1onc(-c2c(Cl)cccc2Cl)c1COC(=O)c1ccc(Cl)cc1	i	-5	i	-0.14	i	i
O=C(c1ccc2nc(Cc3ccccc3F)oc2c1)N1CC[C@H](O)C1	i	6	i	0.05	i	i
Cc1ccc(N=Cc2cc(Br)cc(Cl)c2O)cc1	i	17	i	1.7	i	i
COc1cccc(CN(C)CC2CCCN(CCc3ccccc3C)C2)c1 (stereo not drawn)	i	12	i	-6.5*	i	i
Cc1ccc(C23CC4CC(CC(NC(=O)NCCN(C)C)(C4)C2)C3)cc1	i	4	i	-4.3*	i	i
COc1ccccc1-c1nnc2sc(-c3cc4ccccc4o3)nn12	i	18*	100*	-1.3	i	i
Cc1ccc(CNCC(O)(c2ccccc2)c2ccc(F)cc2)cc1 (stereo not drawn)	i	22	i	-8.9*	i	i
Cc1c(C)n(CC(O)CN2CCCCC2)c2ccccc12 (stereo not drawn)	i	-3	i	1.2	i	i
SMILES	CHT allo act	GPR7 antagonist	TMEM16A inh	Kir21 inh	ANO1 activ	CHT block
C/C(=N\NC(=O)CN(c1ccc(Oc2ccccc2)cc1)S(C)(=O)=O)C(C)(C)C	i	-8	i	0.16	i	i
Cc1ccc(OCCCCN2CCC(C)CC2)c(Br)c1	i	14	i	-6*	i	i
O=C1C=CC(=O)C(C2=C3C(=O)N(CCc4ccccc4)CC(=O)N3CCC2)=C1	i	-1	i	-7*	.	i
CCc1ccc(C(=O)N/N=C/c2cccc3ccccc23)nc1	i	-1	i	-0.08	i	i
COc1cccc(CN2CC(C(=O)NCCc3ccc(C)o3)CCC2=O)c1 (stereo not drawn)	i	-7	i	-0.32	i	i
COc1ccccc1OCc1nnc(SCC(=O)c2cc(Cl)ccc2OC)o1	i	6	100*	1.8	i	i
CCc1ccc2c(c1)C(c1ccc([N+](=O)[O-])cc1)=NNC(c1ccc(C)cc1)=N2	i	-13	i	-0.58	i	i
Cc1onc(-c2ccccc2Cl)c1C(=O)Oc1cc(N)n(S(=O)(=O)c2ccc(F)cc2)n1	i	25	25*	.	i	i
Cc1ccc2cc(C)c(SCC(=O)NCC3CCCO3)nc2c1 (stereo not drawn)	i	0	i	-4.3*	i	i
O=C(CSc1nc2ccccc2o1)Nc1ccccc1N1CCOCC1	i	3	i	-8.8*	i	i
O=C(CC1SCCNC1=O)Nc1cccc([N+](=O)[O-])c1 (stereo not drawn)	i	3	i	-0.61	i	i
C/C(CCC(C)C)=N\NC(=S)Nc1cc(S(=O)(=O)N2CCOCC2)ccc1N1CCOCC1	i	-9	i	0.27	i	i
COc1cc(NC(=O)c2ccccc2F)ccc1NC(=O)c1cc2ccccc2o1	i	-27	i	0.41	i	i
O=C(NCCS(=O)(=O)c1ccc(Br)cc1)c1ccccc1	i	-14	i	-1.6	i	i
Cc1onc(-c2c(F)cccc2Cl)c1C(=O)Nc1nccs1	i	-1	i	-1.1	i	i
NCC/C=C1/c2ccccc2CSc2ccccc21	i	17	i	-4.3*	i	i
CCC(C)Nc1nc(Cl)nc(N(C#N)CN2C(=O)c3ccccc3S2(=O)=O)n1 (stereo not drawn)	i	-11	i	0.35	i	i
CN(CC(=O)Nc1ccccc1Cl)C(=O)COC(=O)c1nc(Cl)c(Cl)c(Cl)c1Cl	i	17	i	-1.4	i	i
CC(C)(C)C(=O)Nc1nc(=S)ss1	i	-10	100*	-0.41	i	-5.5*
O=C(Nc1c2c(nn1-c1cccc(Cl)c1)CS(=O)(=O)C2)c1ccco1	i	8	i	0.98	i	i
